# The list is not random: actives were taken first. Their share in the collection is about 2.5%.
# ASK1 primary – inhibitors of human ASK1 kinase; inhibition, % at 7.44 µM; AlphaScreen MKK6 phosphorylation by ASK1, luminescence; 22,000 compounds, 0.99% hits; in the data active = inhibition above about 35%;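 note: 0% = median of compound wells and 100% = no enzyme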
# ULK1 inh – human ULK1 kinase inhibition, primary screen | O75385 | AlphaScreen Atg13 phosphorylation by ULK1, luminescence | inhibition, % at 5.96 µM | 30,000 compounds, 1.9% hits; in the data active = inhibition above about 43%;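 note: 0% = median of compound wells and 100% = no enzyme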
# Numbers without * were called inactive; . = not tested or not shown.
SMILES,ASK1 primary,ULK1 inh
CNS(=O)(=O)c1ccccc1Nc1cc(Nc2ccccc2S(=O)(=O)NC)c(C(F)(F)F)cn1,13.6,-21.3
NC(=O)c1cc[n+](CCOc2ccc([N+](=O)[O-])cc2)cc1,.,-10.1
CC(=O)c1cccc(-c2nc(NCc3ccccc3)c3[nH]cnc3n2)c1,-0.9,-2.3
Cn1cc(-c2cccc3cnc(NC4CCN(C(=O)N5CCCC5)C4)nc23)cn1 (stereo not drawn),11.6,33.2
Cc1ncn(-c2ccc(Nc3ncc4cccc(-c5ccnc(N6CCOCC6)c5)c4n3)cc2)n1,24.0,15.9
c1cc(-n2cnc(N3CCOCC3)n2)ccc1Nc1cc2cc(-c3cn[nH]c3)ccc2cn1,-6.2,87.3*
Cn1nccc1Nc1ncc(C(=O)Nc2ccc3c(c2)OCO3)s1,14.4,12.9
NC(=O)c1ccc(-c2nc(NCCCN3CCCC3=O)c3ncn(CCN4CCCC4=O)c3n2)cc1,1.2,7.8
Nc1cc(C2=C3C=C(Br)N=C3C(=O)NCC2)c(O)[nH]1,16.9,30.9
CCN(CC)c1nc(NCCN2CCOCC2)nc(Nc2ccc(-n3ccnc3)cc2)n1,8.7,0.5
CC(=O)c1cccc(-c2nc3c(N)ncnc3n2C(C)C)c1,5.1,9.5
Cc1ccc(-c2cccc3cnc(Nc4cccc(C(=O)N5CCCC5)c4)nc23)cn1,-4.3,50.8*
NC(=O)c1ccc(-c2nc(Nc3ccc(N4CCOCC4)cc3)c3ncn(C4CCCCC4)c3n2)cc1,-0.2,44.2*
Nc1nccc(-c2ccc3nc(C4COc5ccc(C(=O)NCc6cccnc6)cc5C4)[nH]c3c2)n1 (stereo not drawn),1.1,-2.1
Cc1ccc(-c2ncn(-c3ccc(Nc4nccc(-c5ccc(NS(C)(=O)=O)cc5)n4)cc3)n2)cn1,3.4,11.8
CC(C)n1c(N2CCN(Cc3ccc4c(c3)OCO4)CC2)nc2c(NCCCN3CCCC3=O)ncnc21,-15.0,5.5
COc1ccc(-c2nc(Nc3cc(OC)c(OC)c(OC)c3)nc(OC)n2)cn1,1.5,4.5
N[C@H](Cc1ccc(Br)cc1)C(=O)N1CCC(C(=O)Nc2ccncc2)CC1,-3.4,5.0
FC(F)(F)c1ccc(Nc2nc(Nc3ccc(N4CCOCC4)cc3)c3[nH]cnc3n2)cc1,24.7,28.8
Cc1cnc(NCCCN2CCCC2=O)nc1Nc1ccc(Oc2ccccc2)cc1,10.8,49.1*
CNC(=O)c1ccncc1Nc1cc(Nc2ccc3c(c2)CC(=O)N3)ncc1C(F)(F)F,11.2,56.2*
COc1cc2nc(Nc3ccc(C(F)(F)F)cc3)nc(N)c2cc1OC,-2.9,-19.1
Cc1ccc(-c2cccc3cnc(Nc4ccc(-n5cnc(-c6ccccn6)n5)cc4)nc23)cn1,-20.3,-16.8
CNC(=O)c1ccccc1Nc1cc(Nc2ccc(N3CCOCC3)cc2F)ncc1C(F)(F)F,-1.0,88.8*
Cn1cc(C(=O)NC2CCCCC2)c2[nH]c(=O)n(-c3ccc(F)cc3)c(=O)c21,.,9.5
SMILES,ASK1 primary,ULK1 inh
CN(C)c1ccc(C(=C2C=CC(=[N+](C)C)C=C2)c2ccccc2)cc1,.,9.2
CNC(=O)c1cncnc1Nc1cc(NC(=O)Cc2ccc(OC)cc2)ncc1C(F)(F)F,26.1,14.7
COc1cccc(CNC(=O)c2c(C)nc3ccc(-c4ccc5nc(C)c(C(=O)NCc6cccc(OC)c6)n5c4)cn23)c1,41.9*,7.6
C[C@@H](N)C1CCC(C(=O)Nc2ccncc2)CC1 (stereo partly drawn),14.6,63.6*
CNC(=O)c1ccccc1Nc1cc(Nc2ccc(-c3cncnc3)cc2OC)ncc1C(F)(F)F,-8.3,86.2*
FC(F)(F)c1ccc(Nc2nccc(Nc3ccc4c(c3)OCO4)n2)cc1,12.8,-22.2
COc1ccc(-c2cccc(C(=O)NC3CCN(Cc4ccccc4)CC3)c2)cn1,4.2,-1.4
CC(=O)Nc1ccc(Nc2nc(-c3cccc(N)c3)nc3c2ncn3C(C)C)cc1,5.3,35.0
CCNc1nc(NCc2ccccc2)c2ncn(CCN3CCCC3=O)c2n1,-0.5,-8.4
Cc1cc(Nc2ccc(OCCN3CCCCC3)cc2)nc(Nc2ccc(N3CCOCC3)cc2)n1,10.0,9.0
Cc1ncn(-c2ccc(Nc3ncc(Cl)c(-c4ccnn4C)n3)cc2)n1,-7.8,64.4*
Cc1cc(NCCO)nc(Nc2ccc(N3CCOCC3)cc2)n1,-5.5,-2.8
Cc1ncn(-c2ccc(Nc3ncc4cccc(-c5ccncc5F)c4n3)cc2)n1,32.9,50.8*
O=C1CCCN1CCn1cnc2c(Nc3ccc(Oc4ccccc4)cc3)nc(Nc3cccnc3)nc21,26.8,17.8
CCN(CC)c1nc(NCc2ccccc2)nc(Nc2nc3ccccc3n2C)n1,-12.7,1.3
Nc1nc(NCc2ccccc2)cc(-c2ccccc2)n1,-6.4,-1.2
Cc1ncn(-c2ccc(Nc3ncc4cccc(-c5cn[nH]c5C)c4n3)cc2)n1,-21.1,54.7*
c1cc(-c2ocnc2-c2ccc3cn[nH]c3c2)cc(Nc2ccc(N3CCOCC3)cc2)n1,-1.6,-9.6
